The text below walks through data of PubChem BioAssay.

Potency and affinity values are given separately. Inconclusive results are not listed. Where a call stands in place of a potency, no number is given. Activity calls are given as the source filed them. Unless noted, how the calls were made is not given here.

The nature of the first assay: CMV-driven luciferase expression suppression in HEK293 – cell-based, luminescence, dry powder, counter-screen for Pax8 inhibitor project, dose response (AID 743020;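 active means signal-lowering compounds whose fitted half-maximal concentration is at or below twice the top tested dose in every run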;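 further: HEK293 cells stably expressing the CMV luciferase reporter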). The settings on record: HEK293 CMV-luciferase reporter, SteadyGlo luminescence, 24 h; series mostly up to 35 µM.
Consider `O=C(Nc1cccc(NC(=O)c2ccccc2Cl)c1)c1ccc([N+](=O)[O-])o1`, for which the result was inactive.

As for `O=C(Nc1ccc(F)cc1)c1nc(S(=O)(=O)Cc2ccccc2)ncc1Cl`, the molecule was classed as inactive.

For the molecule `Cc1ccc(-c2cn3cc(C)ccc3n2)cc1`, the call was inactive.

As for `COC(=O)C12OCC34C(CC5C(C)=C(O)C(=O)CC5(C)C3C(O)C1O)OC(=O)C(OC(=O)C=C(C)C)C24` (stereo not given), the call was inactive.

Take `CCCN(CCC)Cc1c(C(=O)N/N=C/C(C)=C\c2ccco2)nnn1-c1nonc1N`: the result was inactive.

Regarding `O=C1C=CC(=C(c2ccc(O)cc2)c2ccc(O)cc2)C=C1`, the molecule was called inactive.

`Cc1ccc2c(c1C)-c1c(ccc(C)c1C)C(=O)C2=O`: the molecule was classed as inactive.

Regarding `O=C(Nc1cccc(Cl)c1)Nc1csc([N+](=O)[O-])c1`, the molecule was called inactive.

On to `CCCCn1nc(C(=O)Nc2cc(C(F)(F)F)ccc2N2CCOCC2)ccc1=O`, for which the outcome was inactive.

For `O=C(O)c1cccc(N/N=C/c2cccs2)c1`, the molecule was classed as inactive.

For the molecule `CCCCn1cnc2c(c(-c3ccccc3)c(-c3ccccc3)n2Cc2ccco2)c1=N`, the molecule was classed as inactive.

Regarding `Cc1ccc(S(=O)(=O)Nc2ccc3c(c2)C(=O)N([C@H](C)CO)C[C@H](C)[C@@H](CN(C)S(=O)(=O)c2ccc(C)cc2)OCCCC[C@H](C)O3)cc1`, the molecule was classed as inactive.

In the case of `COc1ccc(NC(=O)C(Sc2nnc(-c3ccncc3)n2-c2ccccc2C)c2ccccc2)cc1Cl` (stereo not given), the molecule was classed as inactive.

As to `O=C(OCC(=O)N1CCN(C(=O)c2ccco2)CC1)c1cccc(S(=O)(=O)N2CCc3ccccc32)c1`, the result was inactive.

Take `CCc1ccc2[nH]c3nc(N/N=C/c4ccc(O)cc4O)nnc3c2c1`: the call was inactive.

As to `COc1ccc(-c2ccc3c(c2)[C@H]2[C@H](CCN2S(=O)(=O)c2ccc(OC)cc2)[C@H](CO)N3C)cc1`, the molecule was classed as inactive.

With `CCN(c1nc(N)c(C(=O)N=C(N)N)nc1Cl)C(C)C`, the outcome was inactive.

For `C=C(C)C(=O)OC1(C(F)(F)F)Oc2cc(C)ccc2NC1=O` (stereo not given), the molecule was called inactive.

In the case of `O=C1/C(=C\c2ccc(Cl)c(Cl)c2)CN(C(=O)CCN2CCOCC2)C/C1=C/c1ccc(Cl)c(Cl)c1`, the molecule was called inactive.

Turning to `Nc1ncnc2c(C3OC(CO)C(O)C3O)scc12` (stereo not given), the call was inactive.

Consider `COc1nn(-c2ccccc2)c(=O)c(Cl)c1Cl`, for which the call was inactive.

For the molecule `O=C(Nc1ccc(Cl)cc1)Nc1ccc(N2CCCC2)c(S(=O)(=O)Nc2ccccc2Cl)c1`, the result was inactive.

On to `O=C(NC1CCCCC1)C(c1cccs1)N(C(=O)Cc1c[nH]c2ccccc12)c1ccc(F)cc1` (stereo not given), for which the molecule was classed as inactive.

Take `COc1ccc(C(=O)c2cc([N+](=O)[O-])ccc2N2CCOCC2)cc1`: the call was inactive.

In the case of `Cc1ccc(NC(=O)c2ccc([N+](=O)[O-])s2)cc1S(=O)(=O)N1CCOCC1`, the call was inactive.

For `C=CCC[C@H](Cc1ccc(F)cc1)C(=O)OC[C@H](Cc1c[nH]c2ccccc12)NC(=O)[C@H](CC=C)CC(=O)N(CCO)Cc1ccccc1`, the molecule was classed as inactive.

Regarding `COc1ccccc1N1CCN(Cc2cc(Br)c(O)c3ncccc23)CC1`, the outcome was inactive.

As for `C=C1C(=O)[C@]23C[C@H]1CC[C@H]2[C@]1(C)[C@@H](OC(C)=O)CC[C@@](C)(C(=O)OC)[C@H]1C[C@@H]3OC(C)=O`, the call was inactive.

Take `O=C(Nc1cccc(F)c1)N1CCCCN2[C@@H](CO)[C@H](c3ccc(C#Cc4ccccc4)cc3)[C@@H]2C1`: the molecule was called inactive.

For the molecule `C#CCN(C[C@H]1[C@H](OC(=O)Nc2c(C)noc2C)[C@H](OC(=O)Nc2c(C)noc2C)C[C@@H](C(=O)OC)[C@H]1C(=O)OC)S(=O)(=O)c1ccc(C)cc1`, the molecule was called inactive.

For `O=C(CCCN1C(=O)/C(=C/c2ccccc2OC(F)F)SC1=S)Nc1cccnc1`, the molecule was called inactive.

In the case of `C[C@@H](NC(=O)c1nc[nH]c1C(=O)N[C@@H](Cc1ccccc1)C(=O)OC(C)(C)C)c1ccccc1`, the call was inactive.

For the molecule `O=C(Nc1ccc([N+](=O)[O-])cn1)c1cc(-c2cccc(Br)c2)nc2ccccc12`, the outcome was inactive.

In the case of `N#Cc1ccc(NC(=O)COC(=O)C2CCC2)cc1`, the molecule was called inactive.

As for `COc1ccc(O)c(/C=N/NC(=O)c2ccc(N3CCCC3=O)cc2)c1`, the result was inactive.

As for `O=C(Nc1nc(-c2cccs2)c(-c2cccs2)s1)C1(c2ccccc2)CC1`, the outcome was inactive.

On to `C=C1C(=O)O[C@@H]2[C@H]1CC[C@H](C)[C@]1(O)CCC(=O)[C@@]21C`, for which the molecule was classed as inactive.

`CC(C)OCCCNC(=O)c1cccc(NC(=O)c2ccccc2)c1`: the outcome was inactive.

Consider `COc1cccc(/C=C2\SC(=S)N(CCC(=O)NCCc3ccc(O)cc3)C2=O)c1`, for which the result was inactive.

Consider `NC(=O)[C@H]1CC2(CC(c3cccc(NC(=O)COc4ccc(Cl)cc4)c3)=NO2)CN1C(=O)C(c1ccccc1)c1ccccc1` (stereo not given in full), for which the molecule was classed as inactive.

The next assay can be described thus: general cell-killing toxicity readout – plate reader, dry powder samples, cytotoxicity control for PAX8 inhibitor project, dose response (AID 743021). The settings on record: cell line, non-specific cytotoxicity counter-screen; series mostly up to 35 µM.
As for `O=C(Nc1cccc(NC(=O)c2ccccc2Cl)c1)c1ccc([N+](=O)[O-])o1`, the molecule was called inactive.

Take `O=C(Nc1ccc(F)cc1)c1nc(S(=O)(=O)Cc2ccccc2)ncc1Cl`: the result was inactive.

Take `Cc1ccc(-c2cn3cc(C)ccc3n2)cc1`: the molecule was called inactive.

Turning to `COC(=O)C12OCC34C(CC5C(C)=C(O)C(=O)CC5(C)C3C(O)C1O)OC(=O)C(OC(=O)C=C(C)C)C24` (stereo not given), the molecule was called inactive.

In the case of `CCCN(CCC)Cc1c(C(=O)N/N=C/C(C)=C\c2ccco2)nnn1-c1nonc1N`, the result was inactive.

`O=C1C=CC(=C(c2ccc(O)cc2)c2ccc(O)cc2)C=C1`: the call was inactive.

For `Cc1ccc2c(c1C)-c1c(ccc(C)c1C)C(=O)C2=O`, the call was inactive.

Take `O=C(Nc1cccc(Cl)c1)Nc1csc([N+](=O)[O-])c1`: the result was inactive.

On to `CCCCn1nc(C(=O)Nc2cc(C(F)(F)F)ccc2N2CCOCC2)ccc1=O`, for which the result was inactive.

For the molecule `O=C(O)c1cccc(N/N=C/c2cccs2)c1`, the call was inactive.

In the case of `CCCCn1cnc2c(c(-c3ccccc3)c(-c3ccccc3)n2Cc2ccco2)c1=N`, the call was inactive.

As for `Cc1ccc(S(=O)(=O)Nc2ccc3c(c2)C(=O)N([C@H](C)CO)C[C@H](C)[C@@H](CN(C)S(=O)(=O)c2ccc(C)cc2)OCCCC[C@H](C)O3)cc1`, the outcome was inactive.

In the case of `COc1ccc(NC(=O)C(Sc2nnc(-c3ccncc3)n2-c2ccccc2C)c2ccccc2)cc1Cl` (stereo not given), the molecule was classed as inactive.

Turning to `O=C(OCC(=O)N1CCN(C(=O)c2ccco2)CC1)c1cccc(S(=O)(=O)N2CCc3ccccc32)c1`, the molecule was called inactive.

Turning to `CCc1ccc2[nH]c3nc(N/N=C/c4ccc(O)cc4O)nnc3c2c1`, the outcome was inactive.

For the molecule `COc1ccc(-c2ccc3c(c2)[C@H]2[C@H](CCN2S(=O)(=O)c2ccc(OC)cc2)[C@H](CO)N3C)cc1`, the result was inactive.

Turning to `CCN(c1nc(N)c(C(=O)N=C(N)N)nc1Cl)C(C)C`, the outcome was inactive.

On to `C=C(C)C(=O)OC1(C(F)(F)F)Oc2cc(C)ccc2NC1=O` (stereo not given), for which the outcome was inactive.

As for `O=C1/C(=C\c2ccc(Cl)c(Cl)c2)CN(C(=O)CCN2CCOCC2)C/C1=C/c1ccc(Cl)c(Cl)c1`, the molecule was called inactive.

Consider `Nc1ncnc2c(C3OC(CO)C(O)C3O)scc12` (stereo not given), for which the result was inactive.

`COc1nn(-c2ccccc2)c(=O)c(Cl)c1Cl`: the molecule was classed as inactive.

On to `O=C(Nc1ccc(Cl)cc1)Nc1ccc(N2CCCC2)c(S(=O)(=O)Nc2ccccc2Cl)c1`, for which the result was inactive.

On to `O=C(NC1CCCCC1)C(c1cccs1)N(C(=O)Cc1c[nH]c2ccccc12)c1ccc(F)cc1` (stereo not given), for which the molecule was classed as inactive.

As for `COc1ccc(C(=O)c2cc([N+](=O)[O-])ccc2N2CCOCC2)cc1`, the call was inactive.

Turning to `Cc1ccc(NC(=O)c2ccc([N+](=O)[O-])s2)cc1S(=O)(=O)N1CCOCC1`, the outcome was inactive.

For the molecule `C=CCC[C@H](Cc1ccc(F)cc1)C(=O)OC[C@H](Cc1c[nH]c2ccccc12)NC(=O)[C@H](CC=C)CC(=O)N(CCO)Cc1ccccc1`, the outcome was inactive.

Consider `COc1ccccc1N1CCN(Cc2cc(Br)c(O)c3ncccc23)CC1`, for which the result was inactive.

For `C=C1C(=O)[C@]23C[C@H]1CC[C@H]2[C@]1(C)[C@@H](OC(C)=O)CC[C@@](C)(C(=O)OC)[C@H]1C[C@@H]3OC(C)=O`, the activity change, negative = cytotoxicity is -15.7% [at 8 µM] (inactive).

For `O=C(Nc1cccc(F)c1)N1CCCCN2[C@@H](CO)[C@H](c3ccc(C#Cc4ccccc4)cc3)[C@@H]2C1`, the result was inactive.

As for `C#CCN(C[C@H]1[C@H](OC(=O)Nc2c(C)noc2C)[C@H](OC(=O)Nc2c(C)noc2C)C[C@@H](C(=O)OC)[C@H]1C(=O)OC)S(=O)(=O)c1ccc(C)cc1`, the molecule was classed as inactive.

In the case of `O=C(CCCN1C(=O)/C(=C/c2ccccc2OC(F)F)SC1=S)Nc1cccnc1`, the outcome was inactive.

For `C[C@@H](NC(=O)c1nc[nH]c1C(=O)N[C@@H](Cc1ccccc1)C(=O)OC(C)(C)C)c1ccccc1`, the outcome was inactive.

For the molecule `O=C(Nc1ccc([N+](=O)[O-])cn1)c1cc(-c2cccc(Br)c2)nc2ccccc12`, the call was inactive.

On to `N#Cc1ccc(NC(=O)COC(=O)C2CCC2)cc1`, for which the molecule was called inactive.

With `COc1ccc(O)c(/C=N/NC(=O)c2ccc(N3CCCC3=O)cc2)c1`, the molecule was classed as inactive.

Consider `O=C(Nc1nc(-c2cccs2)c(-c2cccs2)s1)C1(c2ccccc2)CC1`, for which the molecule was classed as inactive.

Turning to `C=C1C(=O)O[C@@H]2[C@H]1CC[C@H](C)[C@]1(O)CCC(=O)[C@@]21C`, the molecule was called inactive.

On to `CC(C)OCCCNC(=O)c1cccc(NC(=O)c2ccccc2)c1`, for which the molecule was called inactive.

As for `COc1cccc(/C=C2\SC(=S)N(CCC(=O)NCCc3ccc(O)cc3)C2=O)c1`, the call was inactive.

`NC(=O)[C@H]1CC2(CC(c3cccc(NC(=O)COc4ccc(Cl)cc4)c3)=NO2)CN1C(=O)C(c1ccccc1)c1ccccc1` (stereo not given in full): the call was inactive.
